Screening results: PubChem, several laboratories
Compounds with a hit are over-represented: about 2.2% of the library has one in this group of screens.
SMARCA2 act: SMARCA2 (BRM) function activators, primary screen, cell-based, luminescence, high throughput. activation, % at 9.1 µM. MG213 cells, MMTV-luciferase reporter, dexamethasone, overnight. actives 1% (n = 370,000); in the data active = activation above about 7.8%;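 note: 0% = vehicle wells and 100% = reference activator wells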
FXN GAA850 act: FXN promoter activators, primary screen, cell-based, luciferase luminescence, HEK293 lucGAA850. HEK293 lucGAA850 FXN promoter luciferase reporter, 24 h; percent of 10 µM SAHA response. activation, % at 6 µM. actives 0.56% (n = 360,000). AID 540364, 2011;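 active = activation above the average of all compounds screened plus 3 SD, cutoff fixed separately per campaign, cut at about 7.5% in these data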;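 note: 0% = DMSO wells and 100% = 10 µM SAHA wells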
GalR3 antag: GalR3 antagonists in HEK293 cells, primary screen, cell-based, fluorescence readout; Galanin receptor type 3 (Homo sapiens), O60755; HEK293 GalR3-CNG cAMP membrane potential fluorescence; galR3 body fused to GalR1 C-terminus; inhibition, % at 3 µM; actives 0.44% (n = 360,000); AID 651719, 2012;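 active = inhibition above the screen-wide average plus 3 SD, cut at about 13% in these data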;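 note: forskolin and galanin both at EC90 stimulate the cells; cAMP rise reported by CNG channel membrane potential dye signal; 0% = forskolin plus galanin with DMSO and 100% = forskolin alone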
Target sequence (O60755 1-299 limits assumed): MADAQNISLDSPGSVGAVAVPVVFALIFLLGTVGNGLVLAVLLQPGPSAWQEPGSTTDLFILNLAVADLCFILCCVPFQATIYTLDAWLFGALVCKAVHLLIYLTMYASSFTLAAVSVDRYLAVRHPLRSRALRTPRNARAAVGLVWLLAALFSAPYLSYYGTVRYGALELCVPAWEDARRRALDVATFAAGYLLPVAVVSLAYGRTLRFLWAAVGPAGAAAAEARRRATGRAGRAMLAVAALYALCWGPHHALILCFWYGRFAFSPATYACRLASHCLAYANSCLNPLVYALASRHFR
HIF activator: HIF pathway transcriptional activators, primary screen, cell-based, U2OS HRE-luciferase, luminescence | U2OS HRE-luciferase reporter; normalized: DMSO 0%, desferrioxamine 100% | activation, % at 7.5 µM (by protocol) | actives 0.32% (n = 300,000);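 active = mean activation of at least 10% of the iron chelator positive control signal, with at least half of replicates also reaching 10%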
Hsp70 activator: Hsp70 transcriptional activators, primary screen, cell-based, HeLa, Hsp70 promoter luciferase, luminescence, 10 µM | HeLa Hsp70 promoter luciferase reporter; scaled: vehicle 0, proteasome-inhibitor control 100% | activation, % at 10 µM | actives 0.04% (n = 200,000) | AID 1203, 2008;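 active = activation above the mean across all tested compounds plus 3 SD, cutoff set per campaign, cut at about 5.5% in these data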;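 note: 100% = MG132 at 30 µM as the positive control and 0% = DMSO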
GalR3 conf: GalR3 antagonist hit confirmation, cell-based, fluorescence, triplicate; shares compounds with GalR3 antag; HEK293 GalR3 CNG cAMP biosensor, membrane potential fluorescence; galR3 fused to GalR1 carboxy tail; challenged with forskolin and galanin at EC90; inhibition, % at 3 µM; actives 59% (n = 1,600); AID 652245, 2013;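 active = inhibition above the primary screen's cutoff, the mean inhibition of all screened compounds plus 3 SD, cut at about 13% in these data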;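 note: 0% = forskolin plus galanin and 100% = forskolin alone with DMSO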
HEK-CNG parental: nonspecific cAMP agonists in parental HEK-CNG cells, counter-screen for GalR3 antagonist project, cell-based, fluorescence, high throughput. shares compounds with GalR3 antag. HEK293-CNG parental cells, cAMP membrane potential fluorescence; normalised: DMSO wells 0%, forskolin wells 100%. activation, % at 3 µM. actives 10% (n = 1,600). AID 652268, 2013; in the data active = activation above about 1.3%
Starred values were filed as active, the others as inactive; / = not tested or not shown.

SMILES | SMARCA2 act | FXN GAA850 act | GalR3 antag | HIF activator | Hsp70 activator | GalR3 conf | HEK-CNG parental
O=C(c1cccc(I)c1)N1CCC(Oc2cccnc2)CC1 | 0 | / | / | / | / | / | /
COCCCN1C(=O)[C@H](CC(=O)NCCc2ccccc2OC)[C@]2(C(=O)OC)CCCCC=C12 | 0 | / | / | / | / | / | /
CCOC(=O)C1(Cc2cccc(OC)c2)CCN(CCO)CC1 | -1 | 1 | 18* | 0 | 0 | 9 | 1
COC(=O)[C@H](CC(C)C)N(CCCc1cn(Cc2ccccc2)nn1)S(=O)(=O)c1ccccc1Br | 0 | / | / | / | / | / | /
Cn1nc(C(C)(C)C)cc1C(=O)NCc1ccc2c(c1)OCO2 | -2 | -3 | 105* | 1 | / | 108* | -1
CCCCCn1c(=O)[nH]c2cc(C(=O)N3CCN(Cc4ccc5c(c4)OCO5)CC3)ccc2c1=O | -4 | 1 | 99* | -1 | 0 | 106* | -1
CC(C)CC[n+]1ccccc1/C=C/c1ccc(N(C)C)cc1 | -10 | -9 | 31* | 2 | / | 47* | 16*
COc1cccc(COc2cc3ccccc3nc2C)c1 | -5 | -6 | 92* | 1 | 0 | 103* | 0
Cc1ccc(C2C3=C(CC(C)(C)CC3=O)NC3=C2C(=O)c2ccccc23)cc1 (stereo not given) | -1 | -2 | 22* | 0 | 0 | 19* | 0
CC(=O)c1ccc(N2CCN(C(=S)Nc3ccc(Oc4ccccc4)cc3)CC2)cc1 | -7 | -4 | 82* | 1 | 0 | 97* | -1
Cc1cc(S(=O)(=O)NCc2ccncc2)c(C)cc1Br | -3 | -2 | 104* | 0 | / | 111* | 0
Cn1c(SCC(=O)NC2CC2)nnc1-c1cccs1 | 0 | 1 | 14* | 0 | / | 7 | 0
COc1ccc(CSc2nc3nc(C)cc(C)n3n2)cc1F | -1 | 1 | -6 | 0 | / | / | /
O=c1c2c(nc3cc(-c4ccc(F)cc4)[nH]n13)CCCC2 | 1 | 0 | -3 | 0 | 0 | / | /
CCCOc1ccc(CSc2nc3ccccc3[nH]2)cc1 | -2 | 1 | 86* | 3 | 0 | 108* | -1
CC1(C)CC(N2CCCC2)=CC(=[N+]2CCCCC2)C1 | -4 | -2 | 37* | 0 | 0 | 6 | 0
COc1ccccc1N1C(=O)S/C(=C\c2cc(C)n(C)c2C)C1=O | 3 | 1 | 19* | 2 | 0 | 1 | 0
COc1ccc(CCC[C@H](CCC(=O)N(c2ccccc2)c2ccccc2)CCc2ccccc2)cc1 | -4 | / | / | / | / | / | /
O=C(O)c1cc(-c2cc(C(=O)O)c3ccccc3n2)nc2ccccc12 | / | / | / | -5 | / | / | /
CCC(=O)Nc1cccc(-c2cn3cccc(C)c3n2)c1 | 0 | 2 | 13* | 1 | / | -1 | 0
CCN(C[C@H]1N[C@@](Cc2ccccc2)(C(=O)OC)[C@H]2C(=O)N(Cc3ccccc3)C(=O)[C@@H]12)C(=O)Nc1ccc(C)cc1 | -1 | -7 | -8 | / | / | / | /
CC(=O)OC[C@]12CC[C@H]3[C@@](C)(CC[C@H]4C(C)(C)CCC[C@]34C)[C@@H]1CC(C1=CC(=O)OC1O)O2 (stereo not given in full) | -7 | -15 | 30* | / | / | 44* | 1.8*
COc1ccc(C2C3=C(CC(C)(C)CC3=O)Nc3cc4c(cc32)OCO4)cc1 (stereo not given) | -1 | 0 | -3 | 0 | -1 | / | /
COc1ccc(-c2cc(C(=O)NCC3CCCO3)on2)cc1OC (stereo not given) | -4 | -1 | 6 | 0 | / | / | /
CC(=O)N1CCc2cc(S(=O)(=O)NCCC3=CCCCC3)ccc21 | -6 | 1 | 82* | -11 | 0 | 80* | 0
SMILES | SMARCA2 act | FXN GAA850 act | GalR3 antag | HIF activator | Hsp70 activator | GalR3 conf | HEK-CNG parental
CCOc1cccc(-c2nnc3n2N=C(c2ccc(OC)cc2)CS3)c1 | -3 | / | / | / | / | / | /
c1ccc(OCc2noc(CN3CCC(C4CCCCC4)C3)n2)cc1 (stereo not given) | -4 | 0 | -2 | -1 | 0 | / | /
Cc1cc(C)cc(OCC(O)CN2CCC(CN3C(=O)c4cccc5cccc(c45)C3=O)CC2)c1 (stereo not given) | -5 | -1 | 28* | 0 | / | 21* | 8.2*
Cc1sc2ncnc(NCC3COc4ccccc4O3)c2c1C (stereo not given) | -6 | -3 | 100* | 0 | 0 | 105* | 0
COC(=O)[C@]12C[C@H](CC(=O)NCCCCc3ccccc3)C(=O)N(Cc3ccc4c(c3)OCO4)C1=C[C@H](C(C)C)O[C@@H]2C1CC1 | -2 | / | / | / | / | / | /
C=CCn1c(SCC(=O)NCc2ccco2)nc2ccccc2c1=O | -2 | 3 | -2 | 0 | 0 | / | /
CN(Cc1ccc2c(c1)CCCN2C)C(=O)[C@H]1O[C@@H](n2cnc3c(N)ncnc32)[C@H](O)[C@@H]1O | 2 | / | 42* | / | / | 85* | 0
CCCc1[nH]nc2c1C(c1ccc(OC)c(CSC3=NCCS3)c1)C(C#N)=C(N)O2 (stereo not given) | -6 | 2 | 20* | 1 | 0 | 3 | 1
Cc1ccc(S(=O)(=O)NCC2CCC(C(=O)NCCCOC(C)C)CC2)cc1 (stereo not given) | / | / | / | -2 | 0 | / | /
Cc1ccc(NC(=O)Nc2ccc(Cl)c(Cl)c2)nc1 | -2 | 2 | -11 | 3 | / | / | /
c1ccc(Nc2nnc(SCc3cccc4ccccc34)s2)cc1 | 1 | 4 | -2 | 0 | 0 | / | /
CC(NCc1ccco1)C(=O)N1CCN(c2ccc(F)cc2)CC1 (stereo not given) | 7 | / | / | / | / | / | /
COc1ccc(/C(C)=N/NC(=O)Cc2cc(=O)[nH][nH]2)cc1OC | -1 | / | / | / | / | / | /
CCOC(=O)C1(CCOc2ccccc2)CCN(Cc2ccc(OC)c(COC)c2)CC1 | -5 | -3 | 13* | -12 | / | 64* | 3.5*
O=C(Nc1nc(-c2ccccc2)cs1)c1ccccc1NS(=O)(=O)c1ccc(F)cc1 | -8 | -8 | 17* | 1 | 0 | 77* | -1
COc1cc(C2c3c(-c4cc(Cl)c(C)cc4O)n[nH]c3C(=O)N2Cc2cccnc2)ccc1O (stereo not given) | 2 | 4 | 33* | 0 | 0 | 24* | 0
CCOc1ccc(Br)cc1/C(C)=N\NC1=NCCN1 | -3 | -6 | 65* | 1 | 0 | 80* | 4.9*
O=C(NC1CCCc2c1cnn2-c1ccc(F)cc1F)c1ccccn1 (stereo not given) | -4 | 0 | -5 | 0 | 0 | / | /
COc1cccc(CNC(=O)CN2CCCc3ccccc32)c1 | -6 | / | / | / | / | / | /
